Coupling enz – coupling enzyme interference in Giardia aldolase counter-screen | AID 2472 | coupling enzyme system counterscreen, AmpLite Red fluorescence | activity change, negative = inhibition, % at 58.2 µM, hits read low | actives 0.67% (n = 290,000); in the data active = activity change below about -30%
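First, compound is pin-transferred into glyceraldehyde-3-phosphate coupling-enzyme reagent at 57.5 uM final and held 10 min at RT. Next, substrate, coupling system and AmpLite Red are added. After 20 min RT, fluorescence (525/598 nm) is read.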
USP1-UAF1 inh – USP1/UAF1 (human) deubiquitinase inhibition; O94782; AID 743255; actives 0.23% (n = 390,000); Potency, µM (top dose mostly 57.1 µM), for the others: at the highest dose activity change, negative = inhibition, most hits filed as inhibitors; recombinant USP1/UAF1, Ub-Rhodamine cleavage fluorescence; note: potency is the fitted concentration of half-maximal effect; nearly all actives have a fitted effect of over 60% in size
Target sequence (O94782 whole entry, looked up): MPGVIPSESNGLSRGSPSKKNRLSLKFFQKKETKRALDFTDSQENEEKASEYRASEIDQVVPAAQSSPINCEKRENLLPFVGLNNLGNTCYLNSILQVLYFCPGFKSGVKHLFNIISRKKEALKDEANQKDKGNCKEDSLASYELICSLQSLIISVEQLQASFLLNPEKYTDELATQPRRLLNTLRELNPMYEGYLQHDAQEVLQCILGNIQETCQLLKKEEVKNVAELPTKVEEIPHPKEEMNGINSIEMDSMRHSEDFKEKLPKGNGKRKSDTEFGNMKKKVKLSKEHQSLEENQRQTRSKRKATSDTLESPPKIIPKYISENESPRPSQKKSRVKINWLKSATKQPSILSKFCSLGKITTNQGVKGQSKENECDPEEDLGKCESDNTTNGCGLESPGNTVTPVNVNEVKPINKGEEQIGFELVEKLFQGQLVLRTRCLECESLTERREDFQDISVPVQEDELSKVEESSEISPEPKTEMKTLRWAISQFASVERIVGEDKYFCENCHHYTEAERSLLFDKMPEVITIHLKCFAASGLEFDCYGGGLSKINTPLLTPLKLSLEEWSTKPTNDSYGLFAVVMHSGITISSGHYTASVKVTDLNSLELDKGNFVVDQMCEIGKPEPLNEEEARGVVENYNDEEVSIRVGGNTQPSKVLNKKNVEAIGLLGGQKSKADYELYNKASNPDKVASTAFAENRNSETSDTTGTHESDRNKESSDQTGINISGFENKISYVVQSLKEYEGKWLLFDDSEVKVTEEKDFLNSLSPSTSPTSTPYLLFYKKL
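USP1/UAF1 complex (1 nM) preincubated 15 min at room temperature with compound, then Ub-Rho substrate (150 nM final) added. Kinetic fluorescence at 480/540 nm over 6 reads at 60 s intervals; 50 mM HEPES pH 7.8, 0.5 mM EDTA, 0.1 mg/ml BSA, 1 mM TCEP, 0.01% Tween-20.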
TrxR1 substrate – rat thioredoxin reductase 1 substrate activity | O89049 | purified TrxR1 substrate turnover, NADPH consumption readout | Potency, µM (series often up to 114 µM), without a hit: at the highest dose activity change, negative = substrate turnover | actives 0.01% (n = 390,000) | AID 588456; note: potency is the fitted concentration of half-maximal effect; nearly all actives have a fitted effect of over 50% in size
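Rat TrxR1, dispensed at 90 nM, was prereduced with 400 uM NADPH (final) for 5 min at ~22 deg C, then incubated with compound 15 min before 400 uM selenite. A first-read NADPH fluorescence drop versus no-compound background flagged substrates.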
GALK inhibitor – blocks human galactokinase activity; AID 1868; P51570; Potency, µM (top dose mostly 57.5 µM), inactives show at the highest dose activity change, negative = inhibition, actives largely listed as inhibitors; actives 0.007% (n = 270,000); Purified GALK, Kinase-Glo residual ATP luminescence; note: potency is the fitted concentration of half-maximal effect
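The enzyme phosphorylates galactose (100 uM) using ATP (35 uM); inhibition is detected as higher residual ATP, quantified by bioluminescence after 1 h reaction at room temperature, pH 8.0.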
rTrxR1 inhibitor – blocks rat thioredoxin reductase 1 | Potency, µM (titrated, usually from 114 µM), for inactives: at the top dose activity change, negative = inhibition, usual class: inhibitors | O89049 | actives 1% (n = 390,000) | recombinant rTrxR1, NADPH fluorescence consumption, selenite substrate; note: potency is the fitted concentration of half-maximal effect; nearly all actives have a fitted effect of over 65% in size
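Rat TrxR1 (90 nM in the dispensed reagent) was pre-reduced with 400 uM NADPH for 5 min at room temperature, then incubated with compound for 15 min. After 400 uM selenite was added, NADPH fluorescence (Ex 340/Em 450 nm) was followed for 8 min.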
* marks the source's active call; other numbers are inactive results; ? = inconclusive; . = no result shown; ! = repeats disagree; [ ] = dose if it differs, or a comment. Most compounds without a hit are left out; they make up all but 1.5% or so of the library. Unless noted, calls come from the whole dose curve; as a rule, active = well fitted curve in the direction sought with a large enough effect; inconclusive = small, poorly fitted or top-dose-only effect, or another doubt; inactive = no such curve, though single readings can be large; an effect the other way counts as inactive or inconclusive. % is set by controls: 0 for no effect and ±100 for the full control effect.

SMILES	Coupling enz	USP1-UAF1 inh	TrxR1 substrate	GALK inhibitor	rTrxR1 inhibitor
CCCc1[nH]nc2c1C(c1ccc(OC)c(CSC3=NCCS3)c1)C(C#N)=C(N)O2 (stereo not given)	-41*	-11%	-7%	-2%	?
COc1ccc(C(NC(=O)/C=C/c2ccco2)c2ccc(OC)cc2)cc1	1	-2%	0%	-1%	25µM*
CN1C/C(=C/c2cccnc2)C(=O)/C(=C/c2cccnc2)C1	0	-14%	-11%	-2%	10µM*
CC(=O)N1N=C(c2c(-c3ccccc3)c3cc(Br)ccc3[nH]c2=O)CC1c1ccco1 (stereo not given)	0	-22%	5%	-5%	50µM*
O=C(N/N=C/c1ccc([N+](=O)[O-])o1)c1ccc(NS(=O)(=O)c2cccs2)cc1	6	-13%	-3%	-2%	10µM*
COc1ccc(NC(=O)C2=NN(C3CCS(=O)(=O)C3)C(=O)CC2)cn1 (stereo not given)	-42*	-20%	-3%	-1%	6%
O=C(N/N=C/c1ccco1)c1cccc(N2Cc3ccccc3C2)c1	-5	?	3%	8%	50µM*
COc1ccc(S(=O)(=O)N2CCN(Cc3cc(OC)c(O)c(OC)c3)CC2)cc1	0	-9%	-3%	-6%	?
O=C(Cc1ccc(OCc2ccccc2)cc1)NO	.	.	5%	.	13%
O=S(=O)(c1ccc2nnn(O)c2c1)N1CCOCC1	.	-19%	-6%	.	56µM*
NN=C1c2cc(S(=O)(=O)NCCO)ccc2-c2ccc(S(=O)(=O)NCCO)cc21	.	.	-7%	.	-25%
Cc1ccc(C)c(CN2C(=O)COc3ccc(C(=O)c4ccccc4C(=O)O)cc32)c1	-35*	-13%	2%[57.1 µM]	8%	10%[57.1 µM]
O=c1c(-c2cccs2)nc2cnc(N3CCNCC3)nc2n1Cc1cccs1	3	.	.	.	.
O=C(O)c1ccc(NC2=C(Cl)C(=O)c3ccccc3C2=O)cc1	19	-25%	-5%	8%	0.5µM*
COc1ccc(/C=C2\SC(=S)N(CCC(=O)N3CCCCC3)C2=O)cc1	0	-5%	-3%	-3%	10%
COC(=O)C1N2C(=O)N(C)[C@H](C(=O)OC)[C@H]2SC1(C)C (stereo not given in full)	.	.	-6%	.	10%
O=C(N/N=C1\C(=O)c2cccc3cccc1c23)c1ccc(O)cc1	0	-18%	-6%	-1%	17%[57.1 µM]
CCCCNC(=O)CS(=O)Cc1nc(-c2cccc(Cl)c2)oc1C (stereo not given)	-4	-8%	8%[57.1 µM]	0%	14µM*
Cc1oc(-c2ccccc2F)nc1CS(=O)CC(=O)NC1CCCC1 (stereo not given)	3	-18%	9%	-1%	28µM*
C[C@H]1Cc2c(COc3ccccc3)nc3c(c2CO1)CN(C(=O)c1ccco1)CC3	1	.	.	.	.
Cc1cccc(NC(=S)NC(=O)/C=C/c2ccco2)c1	-3	-11%	4%	-1%	22µM*
Cc1cc(Sc2ncnc(N)c2[N+](=O)[O-])ncn1	5	-13%	9%[57.1 µM]	1%	?
O=C(CCN1CCN(c2ccccc2)CC1)N/N=C/c1ccc(O)c(O)c1O	-40*	-23%	-3%	-2%	-11%
CN(C)c1nc(N)nc(/C(C#N)=C/C2CC3C=CC2C3)n1 (stereo not given)	-33*	-23%	1%	0%	?
Nc1ncnc2c1nc(Sc1ccc(Cl)cc1)n2[C@H]1OC2COP(=O)(O)O[C@H]2[C@@H]1O (stereo not given in full)	.	.	3%	.	7%
SMILES	Coupling enz	USP1-UAF1 inh	TrxR1 substrate	GALK inhibitor	rTrxR1 inhibitor
CCc1cc(C(=O)c2ccc(C)cc2)c(NC(=O)CCl)s1	2	-23%	-8%	-1%	32µM*
CCOC(=O)N1CCN(C2=Nc3cccc4cccc2c34)CC1	-57*	?	12%	3%	13%
COc1ccc(C2=NO[C@@H]3C(=O)N(c4ccc(C)cc4C)C(=O)[C@H]23)cc1OC	-1	-17%	13%	-1%	22µM*
c1ccc2cnccc2c1	.	.	3%	.	3%
N#CCCCSc1nnnn1-c1cc(C(F)(F)F)cc(C(F)(F)F)c1	2	.	.	.	.
Cc1cc2nc3c(=O)[nH]c(=O)nc-3n(C)c2cc1C=O	-38*	.	.	.	.
COc1cc2nc(N3CCCN(C)CC3)nc(NC3CCN(Cc4ccccc4)CC3)c2cc1OC	.	.	116%[57.1 µM]	.	15%[57.1 µM]
O=C(CCl)N1CCN2C(=O)c3ccccc3C12c1ccc(Cl)cc1 (stereo not given)	2	-25%	11%[57.1 µM]	7%	5µM*
CC1(C)CC(=O)C2=C(C1)NC(Nc1nc3ccccc3o1)=NC2c1cccc(O)c1 (stereo not given)	.	.	31%	.	12%
Cc1ccc(-c2nc(N3CCN(S(=O)(=O)c4ccc(F)cc4)CC3)c3ccc(Cl)cc3n2)cc1	.	.	-2%[0.457 µM]	.	6%
O=C(Nc1ccc(Cc2ccncc2)cc1)c1ccc(Cl)c([N+](=O)[O-])c1	-36*	-18%	-7%	-1%	17%[57.1 µM]
CC[C@H](C)[C@H](N)C(=O)N[C@H](C(=O)N[C@@H](CO)C(=O)N[C@@H](C)C(=O)N[C@H](C(=O)N[C@H](C(=O)NCC(=O)N[C@H](C(=O)N[C@@H](CC(C)C)C(=O)O)[C@@H](C)CC)C(C)C)C(C)C)[C@@H](C)CC	1	.	.	.	.
Oc1ccc(Br)cc1C1C=C(c2ccc3c(c2)OCO3)NC(c2c(F)cccc2Cl)N1 (stereo not given)	.	.	0%	.	-7%
CN(C)c1ccc(N=Cc2ccnc3ccccc23)cc1	.	.	-6%[0.0914 µM]	.	-1%

Bioassay records from PubChem BioAssay.
